Assay results as given in PubChem BioAssay (NCATS).
Several values for one entry are separate records, joined by “and”; a condition that tells them apart may be missing. Identical values can stand only once. Results filed as inconclusive are left out. Activity calls are given as the source filed them. Unless noted, calls come from the whole dose curve; as a rule, active = well fitted curve in either direction with a large enough effect (not every such curve was filed as active); inconclusive = small, poorly fitted or top-dose-only effect, or another doubt; inactive = flat fitted curve, though single readings scatter.

How the values were obtained:
[1] = AP1 Signaling Pathway (AID 357); conditions: ME-180 AP-1-bla reporter, EGF-induced, beta-lactamase ratio, 5 h;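 note: ME-180 reporter cells stimulated with EGF at its EC50 level; % is set by controls: 0 for no effect and ±100 for the full control effect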
Summary of the method: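 Read-out was the 460nm/530nm emission ratio (excitation 405nm) after CCF4 loading for 2.5 hours at room temperature. Cells carried an AP-1-driven beta-lactamase reporter, were stimulated with EC50 EGF plus compound for 5 hours, and AC50 values came from titrations.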

[2] = NFAT Signaling Pathway (AID 444); conditions: Jurkat NFAT-bla M1, carbachol, beta-lactamase ratio, 5 h;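 note: carbachol stimulus at about its EC50 of 1 µM final; % is set by controls: 0 for no effect and ±100 for the full control effect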
Summary of the method: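 Jurkat cells with NFAT-driven β-lactamase reporter and co-expressed M1 receptor, stimulated with carbachol (final 1 uM, ~EC50), compound titration, 5 h at 37 °C. CCF4 loaded 1 h at RT; 460/530 nm ratio gave %activity and AC50.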

[3] = Stat Signaling Pathway (AID 446); conditions: ME-180 SIE beta-lactamase reporter, IL-6 stimulated, 5 h;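 note: ME-180 cervical cancer cells given 40 pM IL-6 alongside compound; SIE-controlled beta-lactamase reporter measured as 460/530 nm FRET emission ratio; % is set by controls: 0 for no effect and ±100 for the full control effect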
Summary of the method: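 Reporter line: ME-180 cervical carcinoma, SIE-beta-lactamase. Treatment: compound with 40 pM IL-6, 5 hrs, 37 C, in low-serum OPTI-MEM with 10 mM HEPES pH 7.3. Detection: 460/530 nm fluorescence.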

[4] = biological target: Mitogen-activated protein kinase 10 (Mus musculus) (UniProt Q61831); test: JNK3 AlphaScreen Assay (AID 530);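 note: kinase came from lysate of stimulated human HepG2 cells; signal reports phosphorylation of biotinylated GST-cJun 1-79 at Ser73 with 10 µM ATP; % is set by controls: 0 for no effect and ±100 for the full control effect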
Summary of the method: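 qHTS format: compounds tested as titrations against IL-1beta/TNF-alpha-activated HepG2 lysate JNK3 with biotin-GST-cJun substrate and 10 uM ATP at room temperature. Loss of anti-phospho-cJun AlphaScreen signal indicates inhibition.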

[5] = biological target: Guanine nucleotide-binding protein G(i) subunit alpha-1 (Homo sapiens) (UniProt P63096); test: qHTS Assay for Inhibitors of RGS12 GoLoco Motif Activity (Green Fluorophore) (AID 879; active = well fitted curve in the direction sought with a large enough effect; an effect the other way counts as inactive or inconclusive;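 note: 0% = labeled peptide with Gαi1 and full inhibition = labeled peptide alone without protein; negative values mean loss of peptide binding seen as reduced polarization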)
Summary of the method: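 Fluorescence polarization assay: 50 nM Gαi1 with 10 nM FITC-labeled RGS12 GoLoco peptide in 10 mM Tris pH 7.5, 150 mM NaCl, 0.1 mM GDP, 0.05% NP40, 10 min at room temperature with compound.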

[6] = qHTS Assay for Identification of Small Molecule Agonists for Thrombopoietin (TPO) Signaling Pathway (AID 917; active = well fitted curve in the direction sought with a large enough effect; an effect the other way counts as inactive or inconclusive; note: % is set by controls: 0 for no effect and ±100 for the full control effect)
Summary of the method: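 IL-3-dependent murine pro-B Ba/F3 cells, stably transfected with human TPO receptor and GpIIb-promoter luciferase, are incubated 24 hrs at 37 C with test compound and 26 pM TPO; luciferase signal is read after 10 min at room temperature.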

[7] = biological target: Pyruvate kinase PKM (Homo sapiens) (UniProt P14618); test: qHTS Assay for Activators of Human Muscle Pyruvate Kinase (AID 954; active = well fitted curve in the direction sought with a large enough effect, not every such curve was filed as active;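 note: 0% = uninhibited enzyme and -100% = no enzyme or full thiadiazolimine inhibition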)
Summary of the method: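 Human PKM2 activity is measured as ATP generation, detected by luciferase-coupled luminescence. The enzyme (0.1 nM) acts on 0.5 mM PEP and 0.1 mM ADP for 1 h at ambient temperature; data are normalized to uninhibited and full-inhibition wells.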

[8] = biological target: Alpha-galactosidase A (Homo sapiens) (UniProt P06280); test: Counterscreen for Glucocerebrosidase Inhibitors: qHTS Assay for Human alpha-Galactosidase at pH 4.5 (AID 992; active = well fitted curve in the direction sought with a large enough effect; an effect the other way counts as inactive or inconclusive; note: 0% is about no effect)
Summary of the method: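 Quantitative HTS: compounds tested from 0.7 nM up to 77 uM against 2 nM enzyme with 80 uM 4-MU alpha-D-galactopyranoside. The 20 min room-temperature reaction is stopped with 1M NaOH/1M glycine, pH 10.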

[9] = biological target: alpha-glucosidase (Oryza sativa, rice) (UniProt Q653V4); test: Counterscreen for Glucocerebrosidase Inhibitors: qHTS Assay for Rice alpha-Glucosidase at pH 5.0 (AID 997; active = well fitted curve in the direction sought with a large enough effect; an effect the other way counts as inactive or inconclusive;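 note: 0% = full activity with enzyme and -100% = basal without enzyme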)
Summary of the method: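 Rice alpha-glucosidase (4 nM final) with 400 uM 4-methylumbelliferyl-alpha-D-glucopyranoside in citrate buffer pH 5.0, 20 min at room temperature, stopped at pH 10; fluorescence 365/440 nm, compounds 0.7 nM–77 uM, AC50 from Hill fits.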

[10] = biological target: Glucocorticoid receptor (Homo sapiens) (UniProt P04150); test: GR-GFP Redistribution (AID 450;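 active = compounds whose dose series gives a full or clear partial fitted curve of increased nuclear translocation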; note: potency is the fitted concentration of half-maximal effect); conditions: U2OS GR-GFP nuclear translocation, laser cytometry, 2 h
[11] = biological target: Glucocorticoid receptor (Homo sapiens) (UniProt P04150); test: GR-EFC Redistribution (AID 451; calls by dose curve; note: potency is the fitted concentration of half-maximal effect); conditions: CHO-K1 GR-EFC translocation, beta-gal luminescence, 2 h
Summary of the method: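 CHO-K1 cells expressing nuclear EA and GR-ED fragments of b-gal; compounds titrated up to 46 uM final, 2 h at 37 C. GR nuclear translocation read as complemented b-gal luminescence after 1 h RT detection.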

[12] = biological target: 3',5'-cyclic-AMP phosphodiesterase 4B (Homo sapiens) (UniProt Q07343); test: qHTS Assay for Inhibitors of PDE-IV (AID 607; active = well fitted activation curve with a large enough effect in the main read-out, with a control signal flat, not every such curve was filed as active; note: % of control where 0% means no effect)
Summary of the method: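 Cell-based read-out of cAMP via a modified cyclic nucleotide-gated channel and membrane potential dye (535/590 nm) in HEK293 cells expressing PDE4 endogenously. Compounds tested up to 22.9 uM final; 100 uM RO 20-1724 reference.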

[13] = biological target: Cytochrome P450 1A2 (Homo sapiens) (UniProt P05177); test: p450-cyp1a2 (AID 410; calls by dose curve; note: potency is the fitted concentration of half-maximal effect;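 for activity change, negative = inhibition: -100% = full effect of reference inhibitor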)
Summary of the method: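 Human CYP1A2 (20nM) demethylated Luciferin-ME at its Km (100uM) in 100mM KPO4. After 10 min compound preincubation, NADPH regeneration ran the reaction 60 min at room temperature. Luciferin was read by luminescence, normalized to 57 uM furafylline.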

[14] = biological target: Cytochrome P450 3A4 (Homo sapiens) (UniProt P08684); test: qHTS Assay for Activators of Cytochrome P450 3A4 (AID 885; active = well fitted curve in the direction sought with a large enough effect; an effect the other way counts as inactive or inconclusive; note: nearly all actives have a fitted effect of over 65% in size)
Summary of the method: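 Signal was normalized against complete inhibition by 57 uM ketoconazole. The reaction used 20nM CYP3A4 with 25uM Luciferin-PPXE, 10-min compound preincubation and a 60-min NADPH-supported step at RT.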

[15] = biological target: Muscarinic acetylcholine receptor M1 (Rattus norvegicus) (UniProt P08482); test: qHTS Assay for Antagonists of Acetylcholine Muscarinic M1 Receptor: Kinetic Measurement of Intracellular Calcium Response (AID 943; active = well fitted curve in the direction sought with a large enough effect; an effect the other way counts as inactive or inconclusive;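 note: Fluo-4 calcium signal as peak divided by basal fluorescence over 4 min; nearly all actives have a fitted effect of over 75% in size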)
Summary of the method: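 CHO cells stably expressing rat M1 were loaded with no-wash Fluo-4 dye for 1 h at 37C, pre-incubated 10 min with compound, then challenged with EC80 carbachol (100 nM final); kinetic calcium read 4 min, peak/basal ratio.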

[16] = biological target: Muscarinic acetylcholine receptor M1 (Rattus norvegicus) (UniProt P08482); test: qHTS Assay for Antagonists of Acetylcholine Muscarinic M1 Receptor: Measurement of IP-One Response (AID 944; active = well fitted curve in the direction sought with a large enough effect; an effect the other way counts as inactive or inconclusive; note: nearly all actives have a fitted effect of over 75% in size)
Summary of the method: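 CHO cells expressing rat M1 receptor, recovered overnight, were pre-incubated 10 min with compound, then stimulated 30 min with carbachol at EC80 (200 nM) in LiCl-containing buffer, pH 7.4. IP1 accumulation was read by HTRF (620/665 nm).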

[17] = biological target: Pyruvate kinase (Leishmania mexicana) (UniProt Q27686); test: qHTS Validation Assay for Inhibitors of Leishmania Mexicana Pyruvate Kinase (AID 945; active = well fitted curve in the direction sought with a large enough effect; an effect the other way counts as inactive or inconclusive;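 note: 0% = DMSO only neutral control wells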)
Summary of the method: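 Pyruvate kinase activity of E451W LmPYK (0.2 nM) was followed as ATP output after 1 h at room temperature with 0.5 mM PEP and 0.1 mM ADP, detected by PKLight luminescence.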

[18] = at 7.69 µM (top of the series) unless noted

Sequence of Muscarinic acetylcholine receptor M1 (Rattus norvegicus) (P08482 whole entry, looked up): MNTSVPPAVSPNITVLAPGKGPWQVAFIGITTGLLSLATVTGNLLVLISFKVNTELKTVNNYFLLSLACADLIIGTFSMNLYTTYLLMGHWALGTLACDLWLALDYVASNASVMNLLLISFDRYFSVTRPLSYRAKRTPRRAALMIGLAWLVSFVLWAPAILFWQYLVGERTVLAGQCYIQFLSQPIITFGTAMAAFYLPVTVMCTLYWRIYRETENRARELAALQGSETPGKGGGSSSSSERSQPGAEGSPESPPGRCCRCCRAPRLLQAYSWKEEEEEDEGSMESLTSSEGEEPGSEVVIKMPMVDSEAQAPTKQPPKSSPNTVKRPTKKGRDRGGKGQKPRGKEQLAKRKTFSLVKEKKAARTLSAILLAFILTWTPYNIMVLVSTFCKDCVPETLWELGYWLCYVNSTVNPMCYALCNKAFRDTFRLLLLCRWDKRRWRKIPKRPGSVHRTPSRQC
Sequence of Pyruvate kinase (Leishmania mexicana) (Q27686 2-499 E452W): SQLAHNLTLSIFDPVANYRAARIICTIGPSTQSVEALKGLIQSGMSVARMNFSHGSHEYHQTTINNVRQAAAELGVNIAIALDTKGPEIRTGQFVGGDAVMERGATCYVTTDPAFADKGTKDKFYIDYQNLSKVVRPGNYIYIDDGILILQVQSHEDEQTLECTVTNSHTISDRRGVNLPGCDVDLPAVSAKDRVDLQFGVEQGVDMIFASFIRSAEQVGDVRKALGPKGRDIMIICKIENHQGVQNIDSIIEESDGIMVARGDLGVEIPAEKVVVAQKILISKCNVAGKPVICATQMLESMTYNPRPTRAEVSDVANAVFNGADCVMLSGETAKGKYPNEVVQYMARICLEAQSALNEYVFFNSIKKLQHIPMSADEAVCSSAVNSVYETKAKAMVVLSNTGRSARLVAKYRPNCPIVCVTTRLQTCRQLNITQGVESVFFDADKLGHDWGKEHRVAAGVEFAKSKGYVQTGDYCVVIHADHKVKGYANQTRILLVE
Sequence of Glucocorticoid receptor (Homo sapiens) (P04150 whole entry, looked up, the tested form may be a part): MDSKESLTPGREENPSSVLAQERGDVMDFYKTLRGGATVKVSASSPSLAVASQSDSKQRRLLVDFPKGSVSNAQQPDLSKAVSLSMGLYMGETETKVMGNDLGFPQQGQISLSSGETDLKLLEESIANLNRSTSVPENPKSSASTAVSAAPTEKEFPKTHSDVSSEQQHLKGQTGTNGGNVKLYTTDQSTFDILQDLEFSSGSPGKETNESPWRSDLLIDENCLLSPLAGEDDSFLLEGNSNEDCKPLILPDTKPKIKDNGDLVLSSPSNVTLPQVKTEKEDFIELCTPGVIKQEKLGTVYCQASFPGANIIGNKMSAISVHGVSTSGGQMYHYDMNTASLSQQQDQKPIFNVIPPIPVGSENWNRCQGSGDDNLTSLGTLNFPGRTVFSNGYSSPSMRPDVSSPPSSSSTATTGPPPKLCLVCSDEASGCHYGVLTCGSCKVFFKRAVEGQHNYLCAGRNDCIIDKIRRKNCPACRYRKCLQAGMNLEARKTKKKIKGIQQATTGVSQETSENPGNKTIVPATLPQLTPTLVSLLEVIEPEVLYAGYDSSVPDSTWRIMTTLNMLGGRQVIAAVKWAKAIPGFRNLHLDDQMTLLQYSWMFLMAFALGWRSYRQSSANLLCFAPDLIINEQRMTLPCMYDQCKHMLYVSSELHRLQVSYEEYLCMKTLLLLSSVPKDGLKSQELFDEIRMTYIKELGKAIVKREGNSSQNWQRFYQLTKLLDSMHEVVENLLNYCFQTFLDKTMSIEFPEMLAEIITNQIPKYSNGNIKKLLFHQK
Sequence of Cytochrome P450 1A2 (Homo sapiens) (P05177 whole entry, looked up): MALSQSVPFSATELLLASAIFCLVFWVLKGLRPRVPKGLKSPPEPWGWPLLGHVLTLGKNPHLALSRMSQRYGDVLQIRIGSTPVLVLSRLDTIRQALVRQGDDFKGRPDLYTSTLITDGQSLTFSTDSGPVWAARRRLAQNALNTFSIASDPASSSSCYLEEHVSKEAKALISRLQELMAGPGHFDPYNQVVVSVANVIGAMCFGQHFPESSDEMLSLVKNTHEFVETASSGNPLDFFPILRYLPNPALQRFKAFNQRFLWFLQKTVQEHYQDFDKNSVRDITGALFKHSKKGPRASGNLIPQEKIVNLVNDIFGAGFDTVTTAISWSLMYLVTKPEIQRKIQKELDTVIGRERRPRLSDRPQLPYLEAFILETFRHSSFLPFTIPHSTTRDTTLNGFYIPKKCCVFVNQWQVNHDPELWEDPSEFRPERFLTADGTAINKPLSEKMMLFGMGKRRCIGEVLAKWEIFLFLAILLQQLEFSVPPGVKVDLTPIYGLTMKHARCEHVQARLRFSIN
Sequence of Guanine nucleotide-binding protein G(i) subunit alpha-1 (Homo sapiens) (P63096 whole entry, looked up): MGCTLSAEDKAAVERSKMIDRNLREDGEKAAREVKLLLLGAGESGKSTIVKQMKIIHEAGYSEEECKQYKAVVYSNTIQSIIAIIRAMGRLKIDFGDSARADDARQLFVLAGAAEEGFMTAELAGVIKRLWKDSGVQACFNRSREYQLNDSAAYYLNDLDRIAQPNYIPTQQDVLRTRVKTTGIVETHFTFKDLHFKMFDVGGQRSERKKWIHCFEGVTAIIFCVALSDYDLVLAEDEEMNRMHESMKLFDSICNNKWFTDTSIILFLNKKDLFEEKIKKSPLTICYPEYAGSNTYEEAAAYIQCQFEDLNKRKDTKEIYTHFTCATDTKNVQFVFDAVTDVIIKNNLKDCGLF
Sequence of Pyruvate kinase PKM (Homo sapiens) (P14618 whole entry, looked up): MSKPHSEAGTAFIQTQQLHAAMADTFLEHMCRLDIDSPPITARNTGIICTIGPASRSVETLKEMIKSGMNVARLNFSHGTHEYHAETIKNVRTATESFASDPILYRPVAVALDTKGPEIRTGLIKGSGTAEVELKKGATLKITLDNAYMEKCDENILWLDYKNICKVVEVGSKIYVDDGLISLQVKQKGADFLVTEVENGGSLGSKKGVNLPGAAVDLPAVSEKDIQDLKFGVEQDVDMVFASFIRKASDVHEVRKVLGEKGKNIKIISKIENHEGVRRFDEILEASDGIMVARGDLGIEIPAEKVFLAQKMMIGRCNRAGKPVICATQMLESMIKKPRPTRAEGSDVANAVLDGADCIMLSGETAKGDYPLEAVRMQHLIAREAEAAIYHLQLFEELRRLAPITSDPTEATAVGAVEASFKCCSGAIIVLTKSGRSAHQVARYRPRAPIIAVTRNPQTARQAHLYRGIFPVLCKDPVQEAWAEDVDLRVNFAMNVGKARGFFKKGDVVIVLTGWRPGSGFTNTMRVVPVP
Sequence of Alpha-galactosidase A (Homo sapiens) (P06280 whole entry, looked up): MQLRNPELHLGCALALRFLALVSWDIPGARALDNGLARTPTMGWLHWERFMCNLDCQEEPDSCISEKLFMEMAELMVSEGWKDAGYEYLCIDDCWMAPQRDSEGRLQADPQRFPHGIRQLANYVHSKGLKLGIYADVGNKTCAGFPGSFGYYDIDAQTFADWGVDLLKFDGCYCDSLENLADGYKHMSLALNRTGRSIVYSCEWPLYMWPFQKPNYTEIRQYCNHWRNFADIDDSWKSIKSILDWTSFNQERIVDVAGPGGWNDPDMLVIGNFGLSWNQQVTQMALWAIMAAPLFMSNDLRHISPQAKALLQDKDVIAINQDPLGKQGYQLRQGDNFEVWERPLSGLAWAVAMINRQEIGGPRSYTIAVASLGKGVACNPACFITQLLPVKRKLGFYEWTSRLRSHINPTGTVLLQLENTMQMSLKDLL
Sequence of Cytochrome P450 3A4 (Homo sapiens) (P08684 whole entry, looked up): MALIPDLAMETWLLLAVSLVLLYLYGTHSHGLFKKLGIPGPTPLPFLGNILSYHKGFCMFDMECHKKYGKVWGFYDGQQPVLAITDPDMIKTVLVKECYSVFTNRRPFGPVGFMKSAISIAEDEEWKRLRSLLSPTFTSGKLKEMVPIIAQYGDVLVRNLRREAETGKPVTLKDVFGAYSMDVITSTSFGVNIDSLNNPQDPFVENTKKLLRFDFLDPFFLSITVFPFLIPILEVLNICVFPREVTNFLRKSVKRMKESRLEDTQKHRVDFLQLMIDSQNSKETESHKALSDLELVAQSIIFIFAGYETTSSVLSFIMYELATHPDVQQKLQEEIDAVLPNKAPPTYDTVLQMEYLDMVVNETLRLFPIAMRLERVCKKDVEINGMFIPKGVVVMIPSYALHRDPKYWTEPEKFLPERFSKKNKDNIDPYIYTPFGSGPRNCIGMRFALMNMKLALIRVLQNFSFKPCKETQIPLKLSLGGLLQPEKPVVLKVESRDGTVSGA
Sequence of 3',5'-cyclic-AMP phosphodiesterase 4B (Homo sapiens) (Q07343 whole entry, looked up): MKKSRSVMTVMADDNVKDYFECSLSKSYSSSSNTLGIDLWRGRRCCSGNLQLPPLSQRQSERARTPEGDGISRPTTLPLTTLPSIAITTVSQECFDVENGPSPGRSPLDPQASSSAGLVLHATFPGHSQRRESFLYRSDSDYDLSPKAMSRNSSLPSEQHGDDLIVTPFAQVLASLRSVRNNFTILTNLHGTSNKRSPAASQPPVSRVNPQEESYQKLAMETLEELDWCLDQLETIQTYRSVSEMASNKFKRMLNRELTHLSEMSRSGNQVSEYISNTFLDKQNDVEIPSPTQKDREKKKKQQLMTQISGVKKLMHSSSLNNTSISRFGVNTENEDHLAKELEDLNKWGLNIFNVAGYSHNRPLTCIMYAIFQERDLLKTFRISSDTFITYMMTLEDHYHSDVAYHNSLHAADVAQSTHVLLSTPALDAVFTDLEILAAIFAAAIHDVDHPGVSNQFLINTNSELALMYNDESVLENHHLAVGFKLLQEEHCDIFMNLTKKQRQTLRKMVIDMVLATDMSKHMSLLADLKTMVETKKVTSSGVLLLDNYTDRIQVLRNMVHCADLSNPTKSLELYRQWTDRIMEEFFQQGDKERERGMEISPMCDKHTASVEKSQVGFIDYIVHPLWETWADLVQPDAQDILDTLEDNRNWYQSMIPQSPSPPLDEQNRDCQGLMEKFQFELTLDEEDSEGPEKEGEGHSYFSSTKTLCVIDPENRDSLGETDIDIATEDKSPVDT

CN1[C@@H]2CC[C@H]1CC(OC(=O)[C@@H](CO)c1ccccc1)C2 (stereo not given in full)
inactive: activity change, negative = inhibition ([1]; at 17.2 µM (top of the series)) -0.827% and 1.39% | activity change, negative = inhibition ([1]; at 38 µM (top of the series)) 10.7% and -6.14% | activity, negative = inhibition ([3]; at 17.2 µM (top of the series)) 10.3% and 3.29% | activity, negative = inhibition ([3]; at 38 µM (top of the series)) 27.8% and 8.42% | Potency [4] | outcome [5] | outcome [6] | outcome [7] | outcome [8] | Potency [9]
active: activity change, negative = inhibition [2, 18] -38.1% [at 17.2 µM]

Cc1ccc(CCCC(=O)O)cc1C
inactive: activity, negative = inhibition [3, 18] 3.42% | Potency [10] > 46 µM | Potency [11] > 9.22 µM | Potency [4] | Potency [12]

O=C(O)c1c2c(c(O)c3c1CN(C1CCCCC1)CO3)OCN(C1CCCCC1)C2
inactive: activity change, negative = inhibition [1, 18] 4.96% | Potency [13] | activity change, negative = inhibition [2, 18] 29.1% | activity, negative = inhibition [3, 18] 0.651% | Potency [10] > 46 µM | Potency [11] > 9.22 µM | Potency [4] | Potency [12]

CC(C)[C@@H]1NC(=O)[C@H](CCCCN)NC(=O)[C@H](Cc2c[nH]c3ccccc23)NC(=O)[C@H](Cc2ccc(O)cc2)NC(=O)[C@H](C)N(C)C(=O)[C@H](Cc2ccccc2)NC1=O
inactive: activity change, negative = inhibition [1, 18] 15.3% [at 38 µM] | Potency [13] | activity change, negative = inhibition [2, 18] -3.97% [at 38 µM] | activity, negative = inhibition [3, 18] -2.13% [at 38 µM] | Potency [10] > 46 µM | Potency [11] > 46 µM | Potency [4] | Potency [12] | outcome [5] | Potency [14] | outcome [6] | outcome [7] | outcome [8] | Potency [9]

Cc1nnc(SCC2=C(C(=O)O)N3C(=O)[C@@H](NC(=O)Cn4cnnn4)[C@@H]3SC2)s1
inactive: activity change, negative = inhibition ([1]; at 17.2 µM (top of the series)) 3.67% | activity change, negative = inhibition ([1]; at 38 µM (top of the series)) 2.44% | Potency [13] | activity change, negative = inhibition ([2]; at 17.2 µM (top of the series)) 2.74% | activity change, negative = inhibition ([2]; at 38 µM (top of the series)) -2.96% | activity, negative = inhibition ([3]; at 17.2 µM (top of the series)) 8.89% | activity, negative = inhibition ([3]; at 38 µM (top of the series)) -5.18% | Potency [4] | Potency [12] | outcome [5] | outcome [6] | Potency [15] | Potency [16] | outcome [7] | outcome [8] | Potency [9]

Nc1ncnc2c1nc(Sc1ccc(Cl)cc1)n2[C@@H]1O[C@H]2COP(=O)(O)O[C@@H]2[C@H]1O
inactive: activity change, negative = inhibition [1, 18] 6.42% [at 38 µM] | Potency [13] | activity change, negative = inhibition [2, 18] -0.761% [at 38 µM] | activity, negative = inhibition [3, 18] 5.32% [at 38 µM] | Potency [10] > 46 µM | Potency [11] > 46 µM | Potency [4] | Potency [12] | outcome [5] | outcome [6] | Potency [15] | Potency [16] | outcome [17] | outcome [7] | outcome [8] | Potency [9]

NC(=O)c1ncn([C@@H]2O[C@@H](CO)[C@@H](O)[C@H]2O)c1O
inactive: activity change, negative = inhibition [1, 18] 15.7% [at 38 µM] | Potency [13] | activity change, negative = inhibition [2, 18] 2.24% [at 38 µM] | activity, negative = inhibition [3, 18] 3.38% [at 38 µM] | Potency [10] > 46 µM | Potency [11] > 46 µM | Potency [4] | Potency [12] | outcome [5] | outcome [6] | Potency [15] | outcome [17] | outcome [7] | outcome [8]

CN(C)C(=O)/N=N\C(=O)N(C)C
inactive: activity change, negative = inhibition [1, 18] 9.37% [at 38 µM] | Potency [13] | activity change, negative = inhibition [2, 18] -14.2% [at 38 µM] | activity, negative = inhibition [3, 18] 5.55% [at 38 µM] | Potency [10] > 46 µM | Potency [11] > 46 µM | Potency [4] | Potency [12] | outcome [5] | Potency [15] | Potency [16] | outcome [7] | outcome [8]

Oc1ccc([C@@H]2CNCc3sccc32)cc1O
inactive: activity change, negative = inhibition [1, 18] -15.6% [at 38 µM] | Potency [13] | activity change, negative = inhibition [2, 18] 8.54% [at 38 µM] | activity, negative = inhibition [3, 18] 5.59% [at 38 µM] | Potency [10] > 46 µM | Potency [11] > 46 µM | Potency [4] | Potency [12] | outcome [5] | Potency [14] | Potency [16] | outcome [17] | outcome [7] | outcome [8] | Potency [9]

Cc1cccc(C)c1OC[C@@H](N)C(C)C
active: Potency [13] 12.6 µM
inactive: activity change, negative = inhibition [1, 18] 9.48% [at 38 µM] | activity change, negative = inhibition [2, 18] 4.41% [at 38 µM] | activity, negative = inhibition [3, 18] 4.92% [at 38 µM] | Potency [10] > 46 µM | Potency [11] > 46 µM | Potency [4] | Potency [12] | outcome [5] | Potency [14] | Potency [16] | outcome [17] | outcome [7] | outcome [8]

OC[C@@H]1O[C@@H](n2cnc3c(NC4CCCC4)ncnc32)[C@@H](O)[C@H]1O
inactive: activity change, negative = inhibition [1, 18] -0.201% [at 38 µM] | Potency [13] | activity change, negative = inhibition [2, 18] 1.91% [at 38 µM] | activity, negative = inhibition [3, 18] 12.2% [at 38 µM] | Potency [10] > 46 µM | Potency [11] > 46 µM | Potency [4] | Potency [12] | outcome [5] | outcome [6] | outcome [17] | outcome [7] | outcome [8] | Potency [9]
